Measurements published in PubChem BioAssay (NCI).
Compounds without any hit were thinned out: in the full panel of roughly 79,000, 15% have a hit. Activity calls are given as the source filed them. Cut-off read from the data, not from the text of the source: active = growth inhibition above about 70%; inactive = the rest.

Assays:
[1] = NCI Yeast Anticancer Drug Screen. Data for the rad52 strain (AID 147);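 note: 0% = growth of vehicle-treated control cultures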; conditions: S. cerevisiae rad52 mutant growth inhibition, hits give high values
Procedure, shortened: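 Genetically altered yeast (DNA damage repair defect) treated with compound; inhibition calculated relative to vehicle.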

[2] = NCI Yeast Anticancer Drug Screen. Data for the wt1 strain (AID 149);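 note: 0% = growth of vehicle-treated wt1 cultures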; conditions: S. cerevisiae wt1 strain (SPY 50644) growth inhibition, hits give high values
Procedure, shortened: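 Compounds are added to wt1 yeast cultures. Growth is then measured. Inhibition is expressed relative to vehicle-treated controls.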

[3] = NCI Yeast Anticancer Drug Screen. Data for the rad50EPP+ strain (AID 151);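 note: 0% = growth of vehicle-treated control cultures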; conditions: S. cerevisiae rad50 mutant strain, hits give high values
Procedure, shortened: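 Strain rad50EPP+; compound exposure; % growth inhibition vs vehicle.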

[4] = NCI Yeast Anticancer Drug Screen. Data for the mgt1 strain (AID 153); conditions: S. cerevisiae mgt1 mutant growth inhibition, hits give high values
Procedure, shortened: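 Read-out: yeast growth inhibition vs vehicle control. Strain mgt1, drawn from a panel altered in DNA damage repair or cell cycle control.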

[5] = NCI Yeast Anticancer Drug Screen. Data for the rad50 strain (AID 155);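 note: 0% = growth of vehicle-only cultures of the same strain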; conditions: S. cerevisiae rad50 strain growth inhibition, hits give high values
Procedure, shortened: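 Inhibition values express reduced yeast growth in compound-treated cultures relative to vehicle-treated controls.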

[6] = NCI Yeast Anticancer Drug Screen. Data for the mec2-1 strain (AID 157); conditions: S. cerevisiae mec2-1 strain, hits give high values
Procedure, shortened: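 Cells of the genetically defined mec2-1 yeast strain are incubated with test compound. Inhibition of growth is calculated against vehicle-treated controls.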

[7] = NCI Yeast Anticancer Drug Screen. Data for the rad14 strain (AID 159);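 note: 0% = growth of vehicle-treated control cultures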; conditions: S. cerevisiae rad14 strain growth inhibition, hits give high values
Procedure, shortened: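 A mutant yeast strain defective in DNA damage repair is treated with compound; inhibition of its growth is scored against untreated, vehicle-exposed cultures.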

[8] = NCI Yeast Anticancer Drug Screen. Data for the sgs1 mgt1 strain (AID 161);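 note: 0% = growth of cultures given vehicle only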; conditions: S. cerevisiae sgs1 mgt1 strain, hits give high values
Procedure, shortened: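 Mutant yeast exposed to compound; growth scored against vehicle-only wells.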

[9] = NCI Yeast Anticancer Drug Screen. Data for the cln2 rad14 strain (AID 165);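 note: 0% = growth equal to vehicle treated cultures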; conditions: S. cerevisiae cln2 rad14 strain, hits give high values
Procedure, shortened: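 The screen exposed genetically defined yeast (cln2 rad14) to test compounds and scored growth inhibition relative to vehicle-treated controls.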

[10] = NCI Yeast Anticancer Drug Screen. Data for the bub3 strain (AID 167); conditions: S. cerevisiae bub3 mutant strain, hits give high values
Procedure, shortened: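 Steps: expose the mutant yeast strain to compound; grow alongside vehicle-treated cultures; measure growth; express inhibition against the vehicle cultures.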

[11] = NCI Yeast Anticancer Drug Screen. Data for the wt2 strain (AID 169);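 note: 0% = growth of vehicle-treated yeast cultures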; conditions: S. cerevisiae wt2 strain growth inhibition, hits give high values
Procedure, shortened: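 Steps: yeast strain treated with compound; growth recorded; inhibition calculated relative to cultures given vehicle alone.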

[12] = NCI Yeast Anticancer Drug Screen. Data for the mlh1 strain (AID 171);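 note: 0% = growth of vehicle-treated control cultures of the same strain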; conditions: S. cerevisiae mlh1 strain growth inhibition, hits give high values
Procedure, shortened: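 Yeast screen: mutant strain plus compound, growth scored against vehicle control wells.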

[13] = NCI Yeast Anticancer Drug Screen. Data for the sgs1 strain (AID 173);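 note: 0% = growth of vehicle-only control cultures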; conditions: S. cerevisiae sgs1 mutant, hits give high values
Procedure, shortened: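 Inhibition of yeast growth served as the measure. The mutant strain was treated with each compound, and growth was normalised to cultures receiving vehicle alone.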

[14] = NCI Yeast Anticancer Drug Screen. Data for the mlh1 rad18 strain (AID 175); conditions: S. cerevisiae mlh1 rad18 strain growth inhibition, hits give high values
Procedure, shortened: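 Compound-treated yeast growth, normalised to vehicle controls. Strain bears defined DNA repair mutations.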

[15] = NCI Yeast Anticancer Drug Screen. Data for the rad18 strain (AID 177); conditions: S. cerevisiae rad18 mutant growth inhibition, hits give high values
Procedure, shortened: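 Inhibition values reflect reduced yeast growth compared with vehicle-treated controls, using a strain engineered with a DNA damage repair defect.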

[16] = NCI Yeast Anticancer Drug Screen. Data for the CLN2oe strain (AID 163);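 note: 0% = growth of vehicle-only control cultures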; conditions: S. cerevisiae CLN2oe strain, hits give high values
Procedure, shortened: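 Strain altered in cell-cycle control, incubated with compound; growth compared to solvent-treated controls.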

[17] = at 5.0 µM (retest, dose inferred, filed as 0.5)
[18] = at 50.0 µM (retest, dose inferred, filed as 5.0)

Measured: growth inhibition

OCc1ccccc1Cc1ccccc1
active: [5]; at 50.0 µM 87.9% | [14]; at 50.0 µM 79.6%
inactive: [1]; at 1.2 µM -4% | [1]; at 3.7 µM 0% | [1]; at 11.0 µM -2% | [1]; at 33.0 µM -3% | [1]; at 100.0 µM -3% | [2]; at 1.2 µM 0% | [2]; at 3.7 µM -1% | [2]; at 11.0 µM 0% | [2]; at 33.0 µM -2% | [2]; at 100.0 µM -7% | [3]; at 1.2 µM 2% | [3]; at 3.7 µM 2% | [3]; at 11.0 µM 8% | [3]; at 33.0 µM 12% | [3]; at 100.0 µM 30% | [4]; at 1.2 µM -3% | [4]; at 3.7 µM -5% | [4]; at 11.0 µM -2% | [4]; at 33.0 µM 12% | [4]; at 100.0 µM -10% | [5]; at 1.2 µM -1% | [5]; at 3.7 µM 0% | [5]; [17] 7% | [5]; at 11.0 µM -1% | [5]; at 33.0 µM -3% | [5]; [18] 21% | [5]; at 100.0 µM -6% | [6]; at 1.2 µM -1% | [6]; at 3.7 µM 2% | [6]; [17] -2% | [6]; at 11.0 µM -4% | [6]; at 33.0 µM -6% | [6]; [18] -17% | [6]; at 50.0 µM 53.4% | [6]; at 100.0 µM -6% | [7]; at 1.2 µM -1% | [7]; at 3.7 µM -1% | [7]; at 11.0 µM 0% | [7]; at 33.0 µM -2% | [7]; at 100.0 µM -3% | [8]; [17] 0% | [8]; [18] 50% | [8]; at 50.0 µM 60.5% | [9]; [17] 5% | [9]; [18] -2% | [9]; at 50.0 µM 32.9% | [10]; at 1.2 µM 2% | [10]; at 3.7 µM -1% | [10]; [17] 12% | [10]; at 11.0 µM 5% | [10]; at 33.0 µM 1% | [10]; [18] 40% | [10]; at 50.0 µM 65.8% | [10]; at 100.0 µM -9% | [11]; at 1.2 µM 0% | [11]; at 3.7 µM 0% | [11]; at 11.0 µM 0% | [11]; at 33.0 µM -2% | [11]; at 100.0 µM -7% | [12]; at 1.2 µM -1% | [12]; at 3.7 µM -1% | [12]; at 11.0 µM 0% | [12]; at 33.0 µM -2% | [12]; at 100.0 µM -3% | [13]; at 1.2 µM 0% | [13]; at 3.7 µM 2% | [13]; at 11.0 µM 2% | [13]; at 33.0 µM 1% | [13]; at 100.0 µM -1% | [14]; [17] 3% | [14]; [18] 63% | [15]; at 1.2 µM -1% | [15]; at 3.7 µM 0% | [15]; at 11.0 µM -16% | [15]; at 33.0 µM -2% | [15]; at 100.0 µM -6%

CCCOC(=O)C(F)C(Br)C(=O)OCCC (stereo unspecified)
active: [1]; at 3.7 µM 89% | [1]; at 11.0 µM 96% | [1]; at 33.0 µM 96% | [1]; at 100.0 µM 99% | [2]; at 3.7 µM 95% | [2]; at 11.0 µM 98% | [2]; at 33.0 µM 97% | [2]; at 100.0 µM 99% | [3]; at 11.0 µM 94% | [3]; at 33.0 µM 98% | [3]; at 100.0 µM 98% | [4]; at 3.7 µM 90% | [4]; at 11.0 µM 97% | [4]; at 33.0 µM 98% | [4]; at 100.0 µM 99% | [5]; at 3.7 µM 90% | [5]; at 11.0 µM 97% | [5]; at 33.0 µM 97% | [5]; [18] 98% | [5]; at 50.0 µM 89.8% | [5]; at 100.0 µM 99% | [6]; at 1.2 µM 71% | [6]; at 3.7 µM 97% | [6]; at 11.0 µM 97% | [6]; at 33.0 µM 98% | [6]; [18] 100% | [6]; at 50.0 µM 92% | [6]; at 100.0 µM 99% | [7]; at 11.0 µM 97% | [7]; at 33.0 µM 97% | [7]; at 100.0 µM 100% | [8]; [18] 98% | [8]; at 50.0 µM 91.9% | [16]; at 3.7 µM 87% | [16]; at 11.0 µM 97% | [16]; at 33.0 µM 97% | [16]; at 100.0 µM 98% | [9]; [18] 70% | [9]; at 50.0 µM 90.7% | [10]; at 3.7 µM 82% | [10]; at 11.0 µM 93% | [10]; at 33.0 µM 96% | [10]; [18] 99% | [10]; at 50.0 µM 90.5% | [10]; at 100.0 µM 96% | [12]; at 3.7 µM 92% | [12]; at 11.0 µM 98% | [12]; at 33.0 µM 97% | [12]; at 100.0 µM 99% | [13]; at 3.7 µM 96% | [13]; at 11.0 µM 98% | [13]; at 33.0 µM 97% | [13]; at 100.0 µM 99% | [14]; [17] 93% | [14]; [18] 98% | [14]; at 50.0 µM 89% | [15]; at 3.7 µM 93% | [15]; at 11.0 µM 97% | [15]; at 33.0 µM 96% | [15]; at 100.0 µM 98%
inactive: [1]; at 1.2 µM 38% | [2]; at 1.2 µM 42% | [3]; at 1.2 µM 33% | [3]; at 3.7 µM 28% | [4]; at 1.2 µM 54% | [5]; at 1.2 µM 58% | [5]; [17] 44% | [6]; [17] 67% | [7]; at 1.2 µM 21% | [7]; at 3.7 µM 67% | [8]; [17] 21% | [16]; at 1.2 µM 48% | [9]; [17] 11% | [10]; at 1.2 µM 38% | [10]; [17] 30% | [12]; at 1.2 µM 40% | [13]; at 1.2 µM 50% | [15]; at 1.2 µM 59%
